The values below come from PubChem BioAssay (NCATS).

Several values for one entry are separate records, joined by “and”; a condition that tells them apart may be missing. Equal values may be shown once. Results filed as inconclusive are left out. Some structures have more than one record in an assay (separate samples or runs), and their calls can disagree. A number with no mark means an inactive call. Activity calls are given as the source filed them. Calls come from the whole dose curve; as a rule, active = well fitted inhibition curve with a large enough effect; inconclusive = small, poorly fitted or top-dose-only effect; inactive = flat fitted curve, though single readings scatter. Where a SMILES comes first, the peptide text is derived from it. Non-standard residues stand in square brackets, D forms with d. Residues, ends and D or L forms follow the SMILES beside them. Bridges are numbered along the chain shown (N, C = ends). [ ]: non-standard residue; d: D form. The star is where a group is joined. Dab(CH2SO3H) = N[C@@H](CCNCS(=O)(=O)O)C(=O)O; X3 = CC[C@@H](C)CCCCC(=O)*; Orn = NCCC[C@H](N)C(=O)O; Dab = NCC[C@H](N)C(=O)O

Test [1] deals with KB-3-1. Description: Cytotoxic Profiling of Annotated Libraries Using Quantitative High-Throughput Screening (AID 1296008). For max response: % is set by controls: 0 for no effect and ±100 for the full control effect. The following applies: Five cell lines viability, CellTiter-Glo ATP luminescence, 48-72 h; max response: stronger effect = lower value. The essentials: (§1)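 Cytotoxicity was measured as CellTiter-Glo ATP luminescence, read after 10 min at room temperature. Compound treatment of the cells lasted 48 or 72 hr at 37 degrees Celsius in a qHTS format.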

Test [2] concerns TAB165. In words: qHTS profiling for inhibitors of Plasmodium falciparum proliferation (AID 504749). The following applies: P. falciparum in erythrocytes, SYBR Green DNA, 72 h; series mostly up to 28.7 µM. The essentials: (§2)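 SYBR Green fluorescence of parasite DNA, read after lysis and overnight dark incubation, measured growth over 72 h in erythrocyte culture at 0.3% parasitemia and 2.5% hematocrit. Data normalised to DMSO and 0.29 uM artemisinin, with plate-drift correction.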

Test [3] has as its system W2. The test is described as above. The following applies: P. falciparum in erythrocytes, SYBR Green DNA, 72 h; series mostly up to 28.7 µM. The essentials:
as §2

In test [4] the test system is HEK293. In words: Cytotoxic Profiling of Annotated Libraries Using Quantitative High-Throughput Screening (AID 1296008). For max response: % is set by controls: 0 for no effect and ±100 for the full control effect. The following applies: Five cell lines viability, CellTiter-Glo ATP luminescence, 48-72 h; max response: stronger effect = lower value. The essentials:
as §1

The subject of test [5] is HaCat. The description is as above. The following applies: Five cell lines viability, CellTiter-Glo ATP luminescence, 48-72 h; max response: stronger effect = lower value. The essentials:
as §1

Test [6] has as its system NIH3T3. The description is as above. The following applies: Five cell lines viability, CellTiter-Glo ATP luminescence, 48-72 h; max response: stronger effect = lower value. In outline:
as §1

Test [7] relates to CRL-7250. The test is described as above. The following applies: Five cell lines viability, CellTiter-Glo ATP luminescence, 48-72 h; max response: stronger effect = lower value. The essentials: as §1
Test [8] has as its system HEK293T. Description: qHTS assay to identify novel small-molecules to repurpose for Merkel cell carcinoma treatment (AID 1296009). The following applies: MCC and control cell lines, CellTiter-Glo viability, 72 h; series mostly up to 44.8 µM. The essentials:
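Cell viability, measured as CellTiter-Glo luminescence, was normalized between DMSO and no-cell wells. The cells had been exposed to 8- or 11-point compound dilutions for 72 hr at 37 degree celsius.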
Note: nearly all actives have a fitted effect of over 60% in size.
Potency is the fitted concentration of half-maximal effect.

Consider `NCc1ccccc1CC(=O)N[C@@H]1C(=O)N2C(C(=O)O)=C(CSc3nnnn3CC(=O)O)CS[C@H]12`, for which, in test [1], the max response is -8.7%.
Take `CC(=O)OCC(=O)[C@@]12OC3(CCCC3)O[C@@H]1C[C@H]1[C@@H]3CCC4=CC(=O)C=C[C@]4(C)[C@@]3(F)[C@@H](O)C[C@@]12C`: in test [1], the max response was -4.92%.
As to `CC(C)C[C@@H]1NC(=O)[C@H](CCCN)NC(=O)[C@H](C(C)C)NC(=O)[C@@H]2CCCN2C(=O)[C@@H](Cc2ccccc2)NC(=O)[C@H](CC(C)C)NC(=O)[C@H](CCCN)NC(=O)[C@H](C(C)C)NC(=O)[C@@H]2CCCN2C(=O)[C@@H](Cc2ccccc2)NC1=O` (cyclo(V[Orn]L[dF]PV[Orn]L[dF]P)), in test [1], the Potency was 0.82 µM (active).
Turning to `CCOC(=O)O[C@]1(C(=O)COC(=O)CC)CC[C@H]2[C@@H]3CCC4=CC(=O)C=C[C@]4(C)[C@H]3[C@@H](O)C[C@@]21C`, the max response in test [1] is 0.126%.
On to `CN1CCC(CN2c3ccccc3Sc3ccccc32)C1` (stereo not given), for which the max response in test [1] was -8.09%.
Consider `CCCCC(CC)COC(=O)CC(C(=O)OCC(CC)CCCC)S(=O)(=O)O` (stereo not given), for which, in test [1], the max response was -3.48% and -14.8%.
For `CC[C@@H](C)CCCCC(=O)N[C@@H](CCNCS(=O)(=O)O)C(=O)N[C@H](C(=O)N[C@@H](CCNCS(=O)(=O)O)C(=O)N[C@H]1CCNC(=O)[C@H]([C@@H](C)O)NC(=O)[C@H](CCNCS(=O)(=O)O)NC(=O)[C@H](CCNCS(=O)(=O)O)NC(=O)[C@H](CC(C)C)NC(=O)[C@@H](CC(C)C)NC(=O)[C@H](CCNCS(=O)(=O)O)NC1=O)[C@@H](C)O` (X3-[Dab(CH2SO3H)]T[Dab(CH2SO3H)][Dab][Dab(CH2SO3H)][dL]L[Dab(CH2SO3H)][Dab(CH2SO3H)]T; lactam 4-C), in test [1], the max response was 9.65%.
As for `CO[C@@H]1[C@@H](O[C@@H]2O[C@H](C)[C@@H](O[C@H]3C[C@@](C)(O)[C@@H](OC(=O)CC(C)C)[C@H](C)O3)[C@H](N(C)C)[C@H]2O)[C@@H](CC=O)C[C@@H](C)C(=O)/C=C/C2OC2C[C@@H](C)OC(=O)C[C@H]1OC(C)=O` (stereo not given in full), the max response in test [1] is 20.2%.
On to `C=CC1=C(C)C2=CC3=NC(=C(CC(=O)[O-])C4=NC(=C(C)C4=C([O-])[O-])C=c4[n-]c(c(C)c4CC)=CC1=N2)C(CCC(=O)[O-])C3C.[Cu+2].[Na+].[Na+].[Na+]` (stereo not given), for which the max response in test [1] was -6.08%.
For the molecule `COC(=O)[C@H]1[C@H]2C[C@@H]3c4[nH]c5ccccc5c4CCN3C[C@H]2C[C@@H](OC(=O)c2cc(OC)c(OC)c(OC)c2)[C@@H]1OC`, the Potency in test [2] was 178 nM (active); in test [3] it was 151 nM (active); in test [1], 7.31 µM (active). Besides, the max response in test [1] is -19.2%.
Regarding `CC(=O)O[C@]1(C(C)=O)CC[C@H]2[C@@H]3CCC4=CC(=O)CC[C@]4(C)[C@@]3(F)[C@@H](O)C[C@@]21C`, in test [1], the max response is 28.7%.
The same measure, in the same setting: as for `CC1(C)S[C@@H]2[C@H](NC(=O)Cc3ccccc3)C(=O)N2[C@H]1C(=O)O`, the figure is -8.27%.
As for `CCOc1cc2ncc(C#N)c(Nc3ccc(OCc4ccccn4)c(Cl)c3)c2cc1NC(=O)/C=C/CN(C)C`, the Potency is 1.42 µM (active) in test [4] and 224 nM (active) in test [5]. In test [1], the max response was -14.4%.
On to `CC1(C)C(C=C(Cl)Cl)C1C(=O)OCc1cccc(Oc2ccccc2)c1` (stereo not given), for which, in test [2], the Potency entry is “inactive”. For the same molecule, the max response in test [1] was -12.6%.
Take `CCCCC(=O)OCC(=O)[C@]1(O)Cc2c(O)c3c(c(O)c2[C@@H](O[C@H]2C[C@H](NC(=O)C(F)(F)F)[C@H](O)[C@H](C)O2)C1)C(=O)c1c(OC)cccc1C3=O`: the Potency in test [1] is 8.2 µM (active).
With `COc1ccc(C[C@@H](C)NC[C@H](O)c2ccc(O)c(NC=O)c2)cc1`, the max response in test [1] was 2.59%.
Consider `COc1cc2c(Nc3ccc(Cl)c(Cl)c3F)ncnc2cc1OCC1C[C@@H]2CN(C)C[C@@H]2C1` (stereo not given in full), for which the Potency in test [4] was 16.4 µM (active) and 13.2 µM (active); in test [5], 231 nM (active) and 11.7 nM (active); in test [1], 18.4 µM (active); in test [6] it was 1.3 µM (active) and 8.31 µM (active).
As to `CO[C@H]1C=CO[C@@]2(C)Oc3c(C)c(O)c4c(O)c(c5c(nc6cc(C)ccn65)c4c3C2=O)NC(=O)/C(C)=C\C=C[C@H](C)[C@H](O)[C@@H](C)[C@@H](O)[C@@H](C)[C@H](OC(C)=O)[C@@H]1C`, the max response in test [1] is 5.41%.
`COc1ccc(C[C@H](N)C(=O)N[C@H]2[C@@H](O)[C@H](n3cnc4c(N(C)C)ncnc43)O[C@@H]2CO)cc1`: the Potency in test [7] was 920 nM (active); in test [5], 1300 nM (active); in test [1], 5.17 µM (active) and 517 nM (active); in test [6] it was 2.31 µM (active); in test [8], 1160 nM (active).
Regarding `CC(C)NCC1CCc2cc(CO)c([N+](=O)[O-])cc2N1` (stereo not given), in test [1], the max response is 2.46%.
In the case of `C[C@]12C=CC(=O)N[C@@H]1CC[C@@H]1[C@@H]2CC[C@]2(C)[C@@H](C(=O)Nc3cc(C(F)(F)F)ccc3C(F)(F)F)CC[C@@H]12`, the max response in test [1] is 5.03%.
For the molecule `N[C@H](C(=O)O)[C@@H]1CC(Cl)=NO1`, the Potency in test [1] was 20.6 µM (active).
In the case of `C=C(NC(=O)C(=C)NC(=O)c1csc(C2=N[C@@H]3c4csc(n4)[C@H]4NC(=O)c5csc(n5)[C@H]([C@](C)(O)[C@@H](C)O)NC(=O)[C@H]5CSC(=N5)C(=CC)NC(=O)C([C@@H](C)O)NC(=O)c5csc(n5)[C@]3(CC2)NC(=O)[C@H](C)NC(=O)C(=C)NC(=O)[C@H](C)NC(=O)C([C@@H](C)CC)NC2C=Cc3c([C@H](C)O)cc(nc3C2O)C(=O)O[C@@H]4C)n1)C(N)=O` (stereo not given in full), the max response in test [1] is -16.7%.
On to `N#Cc1ccc2[nH]c(O)c(-c3ccc(CN4CCOCC4)cn3)c2c1`, for which the values for the max response in test [4], in test [5] and in test [6] were -0.745%, -0.0847% and -16.6%, respectively. Moreover, the call in test [4] and in test [6] was inactive. Moreover, in test [8], the Potency entry was “inactive”.
Turning to `CC(=O)N(CC(C)C(=O)O)c1c(I)cc(I)c(N)c1I` (stereo not given), the max response in test [1] is -8.47%.
For `O=C(O)c1cc(=O)c2c3nc4ccccc4oc-3cc(=O)c2[nH]1`, the max response in test [1] is -4.67%.
Same read-out and setting: as for `CC(=O)N[C@@H](CC(=O)N[C@@H](CCC(=O)O)C(=O)O)C(=O)O`, the figure is -12.8%; as for `CCC(=O)OCC(=O)[C@@]1(OC(=O)CC)[C@H](C)C[C@H]2[C@H]3[C@H]([C@@H](O)C[C@@]21C)[C@@]1(C)C=CC(=O)C=C1C[C@H]3Cl`, 31.3%; as for `Cc1cc(CC(C)CC(C)(C)C)n(O)c(=O)c1` (stereo not given) (tested in a mixture with another compound), 29.3%.
Regarding `CN(C)CC/C=C1/c2ccccc2CSc2ccccc21`, the max response in test [1] was -13.6%.
As to `NC(=O)c1ncn(C2OC(CO)C(O)C2O)n1` (stereo not given), the Potency result in test [2] and in test [3] was “inactive” in each case.
For `C[C@]12CCC(=O)C=C1CC[C@@H]1[C@@H]2[C@@H](O)C[C@@]2(C)[C@H]1CC[C@]2(O)C(=O)COP(=O)(O)O`, the Potency result in test [2] and in test [3] was “inactive” each time.
Take `CC(Cc1ccc(O)c(O)c1)C(C)Cc1ccc(O)c(O)c1` (stereo not given): in test [3], the Potency is 15100 nM (active).
As to `CC1=C(/C=C/C(C)=C/C=C/C(C)=C/C=C/C=C(C)/C=C/C=C(C)/C=C/C2=C(C)C(=O)CCC2(C)C)C(C)(C)CCC1=O`, the Potency result in test [2] and in test [3] was “inactive” in each case.
With `O=C1CSC2(CCN(CCCN3c4ccccc4Sc4ccc(Cl)cc43)CC2)N1`, in test [3], the Potency is 4780 nM (active).
With `CC[C@@]1(O)C(=O)OCc2c1cc1n(c2=O)Cc2cc3c([N+](=O)[O-])cccc3nc2-1`, the values for the Potency in test [2] and in test [3] were 3980 nM (active) and 4780 nM (active), respectively.
`CC(O)CO` (stereo not given): the Potency entry in test [2] and in test [3] was “inactive” in each case.
